# Bioassay records as filed in PubChem BioAssay.
# ELG1 repair inh = blocks ELG1-dependent DNA repair in HEK293T cells. Potency, µM (titrated, usually from 46.1 µM), without a hit: at the top dose activity change, negative = inhibition, most hits filed as inhibitors. HEK293T ELG1-luciferase reporter, luminescence, 16 h; DNA damage induced by 5-fluorouridine. actives 2.3% (n = 330,000); note: % is set by controls: 0 for no effect and ±100 for the full control effect; nearly all actives have a fitted effect of over 55% in size
#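 In this reporter screen, reduction of luminescence relative to DMSO vehicle indicated activity. Compounds and 5-fluorouridine were added together to 2,000 cells per well, incubated for 16 hr at 37 °C, then developed with ONE-Glo.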
# NPC1 promoter act = activates the NPC1 promoter; actives 2.4% (n = 320,000); Potency, µM (series often up to 9.22 µM), for inactives: top-dose activation, most hits filed as activators; Huh7 NPC1 promoter luciferase reporter, 24 h; AID 485313; note: % of control where 0% means no effect; nearly all actives have a fitted effect of over 60% in size
#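 Stably transfected Huh7 (NPC1 promoter→luciferase), 1500 cells/well in Opti-MEM + 10% FBS, 2 h settle, then compound 24 h at 37 °C. Luminescence after 10 min with Amplite reagent.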
# Rab9 promoter act = Rab9 promoter activation; Potency, µM (titrated, usually from 9.22 µM), for inactives: at the highest dose activation, negative = inhibition, usual class: activators; Huh7 Rab9 promoter-luciferase reporter, luminescence, 24 h; actives 2.8% (n = 320,000); note: % of control where 0% means no effect; nearly all actives have a fitted effect of over 60% in size
#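 Steps: seed 1500 Huh7 Rab9-luc cells per well, rest 2 h at 37 °C; add compound in DMSO; incubate 24 h; add luciferase reagent, 10 min ambient; read luminescence.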
# SMN2 splice up = SMN2 splice variant enhancement; HEK293 SMN2-luciferase splicing reporter, luminescence, 30-36 h; Potency, µM (top dose mostly 46.1 µM), for inactives: top-dose activity change, positive = activation, usual class: activators; actives 2.8% (n = 210,000); note: % of control where 0% means no effect; nearly all actives have a fitted effect of over 55% in size
#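 qHTS luciferase splicing reporter: luminescence rises when SMN2 exon 7 is included in transfected HEK293 cells. Compound exposure lasted 30-36 h at 37C, with 4.5 mM final sodium butyrate as control, followed by a ONE-Glo read.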
# FLuc counter = firefly luciferase modulation, counter-screen for miR-21 project; purified FLuc, Km substrates, luminescence inhibition; P08659; Potency, µM (series often up to 57.5 µM), inactives show at the top dose activity change, negative = inhibition, most hits filed as inhibitors; actives 6.9% (n = 360,000);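 note: plate controls were vehicle for no effect and reference inhibitor for full effect; nearly all actives have a fitted effect of over 55% in size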
# Target sequence (P08659 whole entry, looked up): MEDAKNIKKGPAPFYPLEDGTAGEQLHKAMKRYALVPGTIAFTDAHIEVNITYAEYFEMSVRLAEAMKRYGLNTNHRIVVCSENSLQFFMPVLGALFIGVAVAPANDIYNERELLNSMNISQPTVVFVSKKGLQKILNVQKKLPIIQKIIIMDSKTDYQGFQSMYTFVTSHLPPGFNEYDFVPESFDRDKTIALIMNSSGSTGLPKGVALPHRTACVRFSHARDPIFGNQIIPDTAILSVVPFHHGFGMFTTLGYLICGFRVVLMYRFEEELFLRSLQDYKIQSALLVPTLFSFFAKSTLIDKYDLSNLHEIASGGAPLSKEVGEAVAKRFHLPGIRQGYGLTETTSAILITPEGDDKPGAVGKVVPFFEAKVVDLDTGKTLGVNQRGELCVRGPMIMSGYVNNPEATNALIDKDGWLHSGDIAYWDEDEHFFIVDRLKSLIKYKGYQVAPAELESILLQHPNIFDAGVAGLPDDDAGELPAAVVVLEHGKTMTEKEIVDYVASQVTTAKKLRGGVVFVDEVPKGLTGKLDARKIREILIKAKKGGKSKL
#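 Purified P. pyralis luciferase, 10 nM final, with Km-level 10 uM D-luciferin and 10 uM ATP in 50 mM Tris acetate pH 7.5, 10 mM Mg acetate, 0.01% Tween-20, 0.05% BSA; 6-point qHTS titration about 60 µM downward; luminescence read.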
# ELG1 genotoxic = genotoxicity induction in ELG1-luciferase HEK293T cells; HEK293T ELG1-luciferase reporter, luminescence, 16 h; actives 1.3% (n = 330,000); Potency, µM (doses to about 46 µM), without a hit: at the top dose activity change, positive = activation, hits mostly activators; note: % of control where 0% means no effect; nearly all actives have a fitted effect of over 60% in size
#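 After overnight (16 hr) compound treatment at 37 °C, ELG1-luciferase HEK293T cells were lysed with ONE-Glo; luminescence quantified 30 min later at room temperature.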
# Numbers without * were called inactive; ? = inconclusive; . = not tested or not shown; [ ] = remark or other dose. Hits are enriched below; roughly 9.3% of the tested compounds scored in any of these assays. Calls come from the whole dose curve; as a rule, active = well fitted curve in the direction sought with a large enough effect; inconclusive = small, poorly fitted or top-dose-only effect, or another doubt; inactive = no such curve, though single readings can be large; an effect the other way counts as inactive or inconclusive. Potency is the fitted concentration of half-maximal effect.
SMILES,ELG1 repair inh,NPC1 promoter act,Rab9 promoter act,SMN2 splice up,FLuc counter,ELG1 genotoxic
O=C(NCc1cccc(Cl)c1)c1cnn2c1NC(c1ccco1)CC2C(F)(F)F (stereo unspecified),?,-6%,0%,-4%,3%,-12%
CN(Cc1c(F)cccc1Cl)C(=O)CNC(=O)c1cccs1,?,4µM*,?,.,?,?
CC(=O)Nc1ccc(NC(=O)CC(C)n2ccnc2)cc1 (stereo unspecified),17%,2%,-9%,.,0%,0%
CCN(c1ccc(OC)cc1)S(=O)(=O)c1csc(C(=O)N2CCCC2)c1,-3%,-5%,-1%,.,3%,-1%[9.26 µM]
CCOc1cccc2cc(C(=O)NCc3ccccc3)c(=N)oc12,23%,-1%,1%,.,17µM*,16%
CCN(CC)S(=O)(=O)c1ccc(C)c(NC(=S)N2CCN(C/C=C/c3ccccc3)CC2)c1,12µM*,-28%,-33%,-58%,-5%,-17%
CCOc1ccccc1C(=O)N1CCC(n2nnc3cc(C)ccc32)CC1,-11%,-4%,-4%,.,-2%,-2%
COC(=O)c1c(-c2ccc(F)cc2)csc1NC(=O)c1ccco1,?,?,2.2µM*,-1%,7.6µM*,18%
O=C(COC(=O)c1cnc(Cl)c(Cl)c1)NC1CC1,?,.,.,.,.,-2%
N/C(=N\OC(=O)c1ccc(Br)o1)c1cccnc1,?,27%,?,.,?,22%
O=C(CC12CC3CC(CC(C3)C1)C2)NC(=S)NCc1ccco1,?,-6%,1%,0%,-2%,6%
COc1ccc(-c2cn3cccnc3n2)cc1F,?,?,?,16µM*,8.5µM*,?
CCN(CC)S(=O)(=O)c1ccc(S(=O)(=O)N2CCCC(C(=O)NC3CC3)C2)cc1 (stereo unspecified),-22%,-21%,-21%,.,1%,-41%
Cc1ccc(N2CCN(C3=NC(=O)/C(=C\c4cn[nH]c4-c4ccccc4)S3)CC2)cc1,1.6µM*,-6%,-9%,-31%,0%,4%
COc1ccc(-n2c(SCC(=O)O)nc3sc4c(c3c2=O)CCCC4)cc1,10%,1%,-2%,.,0%,0%
Cc1ccc2c(c1)NC(=O)c1cccnc1N2,?,3.2µM*,?,11µM*,12µM*,?
COc1ccc(OCC(=O)Nc2cccc(C(=O)Nc3ccccc3C(=O)O)c2)cc1,2%,1%,-2%,13%,24µM*,0%
COC(CNC(=O)c1cnn2c(C)c(Cc3ccccc3)c(C)nc12)OC,?,0%,-8%,-25%,-4%,-4%
O=C(COc1ccccc1)Nc1ccc(Cl)cn1,?,25%,?,.,19µM*,?
CN1CCN(c2ccccc2NC(=S)NC(=O)c2cc3ccccc3o2)CC1,11%,0%,4%,.,0%,0%
CC(=O)Nc1ccc2c(c1)nc(CCN1CCN(c3ccccn3)CC1)n2C,1%,1%,-3%,.,-1%,3%
COC(=O)c1ccccc1NC(=O)CSc1nc2sc3c(c2c(=O)[nH]1)CCCC3,.,.,.,12%,?,.
COc1ccccc1/C=C/C=N/n1c(-c2ccncc2)n[nH]c1=S,0%,-4%,2%,15%,12µM*,3%
CC(=O)c1ccc(COC(=O)c2cc3ccccc3oc2=O)cc1,?,-2%,6%,.,17µM*,17%
O=C(Nc1ccon1)c1ccc(Cl)s1,-11%,13%,0%,7%,-3%,-4%
COc1ccc(/C=C/C(=O)/C=C/c2ccc(OC)cc2OC)c(OC)c1,.,.,.,0%,.,.
Oc1c(C(c2cccc(Cl)c2)N2CCOCC2)sc2nc(-c3ccco3)nn12 (stereo unspecified),.,.,.,.,-18%,.
COc1ccc(-c2nn(CCC(=O)O)cc2CCC(=O)O)cc1,-6%,-1%,8%,-2%,-1%,1%
